The full data set covers some 8,800 targets. This sample favours those with a hit. About 0.5% of all pairs of compound and target were hits.
Tests used:
Assay in all cases: log2 fold change, soluble protein after heating vs DMSO (PISA); higher = thermal stabilisation; K562 lysate, 10 uM; active = over 0.2 and 3.5 SD of the protein, either way, in both replicates (recomputed)
erlotinib = compound: C#Cc1cccc(Nc2ncnc3cc(OCCOC)c(OCCOC)cc23)c1 [erlotinib]
Summary of the method: (§1)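 Soluble protein was defined as the supernatant remaining after 21,000xg for 90 min, following pooling of heated aliquots and adjustment to 0.5% NP-40 at 4°C. Before that, crude K562 extract at 1 mg/mL protein in PBS pH 7.4 with 1 mM MgCl2 was treated with 10 μM compound for 30 min and heated for 3 min across 48°C-58°C. Quantification used TMTpro 16plex LC-MS/MS with channel sums equalised, and values are log-two fold changes in thermal stability relative to solvent controls from duplicates.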

[1] = compound: C/C(=N\NC(=O)C1=CC(=CC=C1)S(=O)(=O)N2CCOCC2)/C3=C(C=CC(=C3)Cl)O
Summary of the method: as §1

[2] = compound: C1=CC(=CC=C1C2=NC3=C(N2)C=C(C=C3)C(=O)N)OC4=CC=C(C=C4)Cl
Summary of the method: as §1

[3] = compound: C1=CC2=C(C=CC(=C2)/C=C\3/C(=O)NC(=NCC4=CC=CS4)S3)N=C1
Summary of the method: as §1

[4] = compound: C1=CC2=NC=CN=C2C=C1/C=C/3\C(=O)NC(=O)S3
Summary of the method: as §1

[5] = compound: C1=CC=C(C=C1)C2=NC(=C(N2)C3=CC=NC=C3)C4=CC(=C(C=C4)Cl)O
Summary of the method: as §1

[6] = compound: C1=CC=C2C(=C1)C3=NNC4=CC=CC(=C43)C2=O
Summary of the method: as §1

[7] = compound: C1CCN(C1)C(=O)NC2=CC=CC(=C2)NC3=NC=C(C(=N3)NCCC4=CN=CN4)Br
Summary of the method: as §1

[8] = compound: C1CN(CCC1(CC2=CC=C(C=C2)Cl)N)C3=NC=NC4=C3C=CN4
Summary of the method: as §1

IRAK-1-4 Inhibitor I = compound: C1COCCN1CCN2C3=CC=CC=C3N=C2NC(=O)C4=CC(=CC=C4)[N+](=O)[O-] [IRAK-1-4 Inhibitor I]
Summary of the method: as §1

ibrutinib = compound: C=CC(=O)N1CCC[C@@H](n2nc(-c3ccc(Oc4ccccc4)cc3)c3c(N)ncnc32)C1 [ibrutinib]
Summary of the method: as §1

[9] = compound: CC(=O)c1cnc2ccc(-c3cc(Cl)c(O)c(Cl)c3)nc2c1N[C@H]1CC[C@H](CN(C)C)CC1
Summary of the method: as §1

ralimetinib = compound: CC(C)(C)Cn1c(N)nc2ccc(-c3[nH]c(C(C)(C)C)nc3-c3ccc(F)cc3)nc21 [ralimetinib]
Summary of the method: as §1

[10] = compound: CC(C)(O)CC(=O)NCCn1ccc2ncnc(Nc3ccc(Oc4cccc(C(F)(F)F)c4)c(Cl)c3)c21
Summary of the method: as §1

[11] = compound: CC(C)C1=C2N=C(C=C(N2N=C1)NCC3=CC=CC=C3)NCCCCCCN
Summary of the method: as §1

[12] = compound: CC1=C(C(CC(=O)N1)C2=CC=C(C=C2)C(F)(F)F)C(=O)NC3=C(C=C4C(=C3)C=NN4)F
Summary of the method: as §1

[13] = compound: CC1=C(C2=C(C=C1)C(=O)C3=CC=CC=C3N2CCCN)C
Summary of the method: as §1

[14] = compound: CC1=C(C=C(C=C1)NC(=O)C2=CC(=CC=C2)C(C)(C)C#N)NC3=CC4=C(C=C3)N=CN(C4=O)C
Summary of the method: as §1

[15] = compound: CC1=C(C=C(C=C1)NC(=O)C2=CC(=CC=C2)N(C)C)NC(=O)C3=CC=C(C=C3)O
Summary of the method: as §1

[16] = compound: CC1=CC=C(C=C1)SC2=C3C=C(SC3=CN=C2)C(=O)N
Summary of the method: as §1

Measured: log2 fold change

BET1 (UniProt O15155)
Sequence of UniProt O15155 (O15155 whole entry, looked up): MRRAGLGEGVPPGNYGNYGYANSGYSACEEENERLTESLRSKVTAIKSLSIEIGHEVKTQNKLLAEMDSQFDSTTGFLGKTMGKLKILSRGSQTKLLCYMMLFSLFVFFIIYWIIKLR
inactive: erlotinib 0.025 | [1] -0.092 | [2] -0.059 | [3] 0.033 | [4] 0.08 | [5] 0.033 | [6] -0.015 | [7] 0.039 | [8] 0.018 | IRAK-1-4 Inhibitor I 0.006 | ibrutinib -0.03 | [9] 0.041 | ralimetinib -0.085 | [10] 0.01 | [11] 0.035 | [12] 0.033 | [13] -0.01 | [14] -0.019 | [15] 0.001 | [16] -0.001

CCNK isoform 4 (UniProt O75909)
Sequence of UniProt O75909 (O75909 whole entry, looked up): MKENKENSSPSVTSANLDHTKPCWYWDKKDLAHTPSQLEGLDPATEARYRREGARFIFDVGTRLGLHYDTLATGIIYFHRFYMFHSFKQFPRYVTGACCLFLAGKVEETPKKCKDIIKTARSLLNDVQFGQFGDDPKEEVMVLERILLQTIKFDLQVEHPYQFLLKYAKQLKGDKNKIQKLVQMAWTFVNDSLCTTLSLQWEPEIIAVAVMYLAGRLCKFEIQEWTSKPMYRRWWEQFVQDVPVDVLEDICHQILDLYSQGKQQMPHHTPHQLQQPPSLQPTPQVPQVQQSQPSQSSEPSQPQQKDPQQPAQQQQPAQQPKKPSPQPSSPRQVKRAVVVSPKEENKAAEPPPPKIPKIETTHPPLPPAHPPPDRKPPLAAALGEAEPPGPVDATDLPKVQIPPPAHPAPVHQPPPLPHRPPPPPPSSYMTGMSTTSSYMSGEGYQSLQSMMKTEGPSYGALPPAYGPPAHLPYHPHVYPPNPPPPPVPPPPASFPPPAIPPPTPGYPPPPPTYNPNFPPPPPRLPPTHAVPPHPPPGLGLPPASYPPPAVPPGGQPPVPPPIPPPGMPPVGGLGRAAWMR
inactive: erlotinib -0.018 | [1] -0.022 | [2] -0.012 | [3] -0.016 | [4] -0.062 | [5] -0.039 | [6] -0.001 | [7] 0.01 | [8] 0.002 | IRAK-1-4 Inhibitor I -0.021 | ibrutinib 0.09 | [9] 0.007 | ralimetinib 0.042 | [10] -0.01 | [11] 0.012 | [12] 0.015 | [13] -0.017 | [14] 0.024 | [15] -0.037 | [16] -0.007

ATP5PF isoform 2 (UniProt P18859)
Sequence of UniProt P18859 (P18859 whole entry, looked up): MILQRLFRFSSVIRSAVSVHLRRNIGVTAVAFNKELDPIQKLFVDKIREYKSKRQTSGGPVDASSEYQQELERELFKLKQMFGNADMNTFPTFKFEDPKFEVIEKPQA
inactive: erlotinib 0.063 | [1] 0.107 | [2] -0.021 | [3] 0.011 | [4] 0.017 | [5] 0.05 | [6] -0.01 | [7] -0.003 | [8] 0.09 | IRAK-1-4 Inhibitor I -0.026 | ibrutinib 0.069 | [9] -0.055 | ralimetinib -0.003 | [10] 0.063 | [11] -0.053 | [12] -0.032 | [13] -0.055 | [14] 0.026 | [15] 0.05 | [16] 0.083

CAMLG (UniProt P49069)
Sequence of UniProt P49069 (P49069 whole entry, looked up): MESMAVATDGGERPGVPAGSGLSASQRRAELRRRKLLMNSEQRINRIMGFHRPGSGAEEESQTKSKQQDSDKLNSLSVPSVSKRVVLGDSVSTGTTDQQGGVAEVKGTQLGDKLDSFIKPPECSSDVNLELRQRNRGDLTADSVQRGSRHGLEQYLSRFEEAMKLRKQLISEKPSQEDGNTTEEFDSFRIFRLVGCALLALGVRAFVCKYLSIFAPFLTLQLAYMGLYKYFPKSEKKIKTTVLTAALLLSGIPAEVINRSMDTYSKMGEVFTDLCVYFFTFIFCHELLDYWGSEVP
inactive: erlotinib -0.002 | [1] 0.05 | [2] -0.013 | [3] 0.004 | [4] -0.001 | [5] 0.035 | [6] -0.033 | [7] 0.029 | [8] -0.028 | IRAK-1-4 Inhibitor I -0.025 | ibrutinib -0.019 | [9] -0.003 | ralimetinib 0.084 | [10] -0.023 | [11] 0.009 | [12] -0.068 | [13] -0.024 | [14] -0.028 | [15] 0.004 | [16] -0.012

BCKDHB (UniProt P21953)
Sequence of UniProt P21953 (P21953 whole entry, looked up): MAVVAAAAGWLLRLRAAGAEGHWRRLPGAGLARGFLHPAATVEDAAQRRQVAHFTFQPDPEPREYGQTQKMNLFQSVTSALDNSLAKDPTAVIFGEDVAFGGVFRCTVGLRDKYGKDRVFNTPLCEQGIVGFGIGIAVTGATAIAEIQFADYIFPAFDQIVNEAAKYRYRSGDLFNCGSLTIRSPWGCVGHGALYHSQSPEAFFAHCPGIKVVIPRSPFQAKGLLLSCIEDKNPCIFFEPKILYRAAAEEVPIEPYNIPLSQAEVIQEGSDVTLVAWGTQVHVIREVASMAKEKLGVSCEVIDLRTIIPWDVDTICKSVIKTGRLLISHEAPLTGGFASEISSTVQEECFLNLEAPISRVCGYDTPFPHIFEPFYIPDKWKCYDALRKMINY
inactive: erlotinib 0.013 | [1] -0.034 | [2] 0.033 | [3] -0.089 | [4] 0.049 | [5] -0.098 | [6] -0.117 | [7] 0.065 | [8] -0.012 | IRAK-1-4 Inhibitor I 0.134 | ibrutinib -0.102 | [9] 0.025 | ralimetinib 0.003 | [10] -0.01 | [11] -0.037 | [12] 0.016 | [13] -0.022 | [14] -0.078 | [15] 0.071 | [16] 0.024

CDK5RAP2 (UniProt Q96SN8)
Sequence of UniProt Q96SN8 (Q96SN8 whole entry, looked up): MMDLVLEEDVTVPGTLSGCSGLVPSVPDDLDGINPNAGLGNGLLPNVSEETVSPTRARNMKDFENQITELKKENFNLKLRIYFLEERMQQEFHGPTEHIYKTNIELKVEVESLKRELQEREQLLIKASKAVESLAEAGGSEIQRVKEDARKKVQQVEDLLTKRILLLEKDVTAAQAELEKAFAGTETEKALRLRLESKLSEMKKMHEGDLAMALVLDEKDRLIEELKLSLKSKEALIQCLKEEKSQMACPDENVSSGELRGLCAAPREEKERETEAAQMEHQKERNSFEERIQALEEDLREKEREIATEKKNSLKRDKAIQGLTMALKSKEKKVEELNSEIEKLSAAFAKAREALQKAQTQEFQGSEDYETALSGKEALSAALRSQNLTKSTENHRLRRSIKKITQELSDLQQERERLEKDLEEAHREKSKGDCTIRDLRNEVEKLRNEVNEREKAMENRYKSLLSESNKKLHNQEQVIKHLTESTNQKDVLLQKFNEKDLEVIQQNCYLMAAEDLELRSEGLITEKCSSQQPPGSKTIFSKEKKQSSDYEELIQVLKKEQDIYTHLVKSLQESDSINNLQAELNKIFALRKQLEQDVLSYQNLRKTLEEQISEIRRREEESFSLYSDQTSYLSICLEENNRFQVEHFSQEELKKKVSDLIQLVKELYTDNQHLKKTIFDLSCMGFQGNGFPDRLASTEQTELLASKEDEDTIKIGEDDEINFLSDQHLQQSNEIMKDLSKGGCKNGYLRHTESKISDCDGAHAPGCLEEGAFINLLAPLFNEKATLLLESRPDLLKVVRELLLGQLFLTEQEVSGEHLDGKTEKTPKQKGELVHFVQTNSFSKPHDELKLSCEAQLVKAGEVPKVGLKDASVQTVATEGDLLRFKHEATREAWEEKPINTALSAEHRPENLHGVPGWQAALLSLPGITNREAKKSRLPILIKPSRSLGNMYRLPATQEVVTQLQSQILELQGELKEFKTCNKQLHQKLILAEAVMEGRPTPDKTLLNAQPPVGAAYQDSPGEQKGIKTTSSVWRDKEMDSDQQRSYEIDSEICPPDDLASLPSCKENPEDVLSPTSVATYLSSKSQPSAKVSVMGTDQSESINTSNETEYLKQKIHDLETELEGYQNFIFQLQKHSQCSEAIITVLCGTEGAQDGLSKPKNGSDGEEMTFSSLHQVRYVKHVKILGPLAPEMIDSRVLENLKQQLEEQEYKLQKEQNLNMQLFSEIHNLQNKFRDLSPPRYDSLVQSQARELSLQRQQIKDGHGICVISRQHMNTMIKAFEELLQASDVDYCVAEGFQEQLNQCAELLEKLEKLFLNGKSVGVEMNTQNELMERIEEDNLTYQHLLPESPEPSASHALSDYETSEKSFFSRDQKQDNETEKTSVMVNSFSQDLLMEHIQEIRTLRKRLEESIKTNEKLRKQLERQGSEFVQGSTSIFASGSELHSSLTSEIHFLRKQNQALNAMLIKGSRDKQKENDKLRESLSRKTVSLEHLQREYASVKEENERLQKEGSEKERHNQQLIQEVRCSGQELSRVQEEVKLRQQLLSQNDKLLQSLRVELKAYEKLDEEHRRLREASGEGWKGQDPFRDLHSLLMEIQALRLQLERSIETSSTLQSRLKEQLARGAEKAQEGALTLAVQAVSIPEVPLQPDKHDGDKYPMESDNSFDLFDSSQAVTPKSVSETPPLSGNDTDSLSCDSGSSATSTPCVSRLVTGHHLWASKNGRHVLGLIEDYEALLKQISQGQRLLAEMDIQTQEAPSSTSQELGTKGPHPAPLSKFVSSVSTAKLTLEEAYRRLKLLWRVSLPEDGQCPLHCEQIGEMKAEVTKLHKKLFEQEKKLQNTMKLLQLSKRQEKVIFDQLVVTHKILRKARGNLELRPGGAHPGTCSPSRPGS
inactive: erlotinib 0.037 | [1] 0.159 | [2] -0.021 | [3] -0.008 | [4] -0.09 | [5] -0.011 | [6] -0.025 | [7] -0.016 | [8] 0.001 | IRAK-1-4 Inhibitor I -0.026 | ibrutinib -0.022 | ralimetinib -0.006 | [10] 0.01 | [11] -0.019 | [12] -0.001 | [13] -0.044 | [14] -0.007 | [15] 0.003 | [16] 0.067
active: [9] 0.268
